# PMC7862700, “An all-to-all approach to the identification of sequence-specific readers for epigenetic DNA modifications on cytosine”
# How the values were obtained:
# Experiment in all cases: DAPPL (digital affinity profiling via proximity ligation, sequencing); 10 mM Tris-HCl pH 7.5, 50 mM NaCl, 1 mM DTT, 4% glycerol, room temperature, 30 min; GST-TFs on glutathione beads, 16-mer random dsDNA library, 0.1% formaldehyde crosslink after washing; high values mean tight binding
# Details in all cases: protein: recombinant; tags: N-terminal GST; dsDNA, one strand shown
# ELK1 = biological target: T1, ELK1 (Homo sapiens, UniProt P19419 1-428)
# T1 sequence: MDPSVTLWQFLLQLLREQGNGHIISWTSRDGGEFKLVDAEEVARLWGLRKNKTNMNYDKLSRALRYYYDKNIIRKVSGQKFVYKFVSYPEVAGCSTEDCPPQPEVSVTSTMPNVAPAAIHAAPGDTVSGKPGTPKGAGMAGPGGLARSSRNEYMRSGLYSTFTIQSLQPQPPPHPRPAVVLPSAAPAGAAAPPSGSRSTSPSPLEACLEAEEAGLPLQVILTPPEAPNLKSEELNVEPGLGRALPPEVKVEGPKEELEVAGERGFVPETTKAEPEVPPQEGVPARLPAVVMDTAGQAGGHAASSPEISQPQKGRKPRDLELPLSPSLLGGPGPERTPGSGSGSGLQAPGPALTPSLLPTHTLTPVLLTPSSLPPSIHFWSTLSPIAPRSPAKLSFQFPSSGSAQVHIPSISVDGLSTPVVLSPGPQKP
# Method in brief: (§1)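 A tag-only sample was pooled with DNA-barcoded human transcription factors that had been expressed in yeast as GST fusions and captured on glutathione beads. The pools were incubated for 30 min at room temperature with 200 nmole of a random double-stranded 16-mer DNA library in Tris/NaCl/DTT/glycerol buffer, then washed, crosslinked with 0.1% formaldehyde, proximity-ligated (BsaI/T4 ligase, 1 h, 37 °C), PCR-amplified and sequenced on an Illumina NextSeq500. Binding signal is each hexamer's read frequency for a factor divided by its frequency for the tag-only sample.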
# ERG = biological target: T2, ERG (Homo sapiens, UniProt P11308 1-479)
# T2 sequence: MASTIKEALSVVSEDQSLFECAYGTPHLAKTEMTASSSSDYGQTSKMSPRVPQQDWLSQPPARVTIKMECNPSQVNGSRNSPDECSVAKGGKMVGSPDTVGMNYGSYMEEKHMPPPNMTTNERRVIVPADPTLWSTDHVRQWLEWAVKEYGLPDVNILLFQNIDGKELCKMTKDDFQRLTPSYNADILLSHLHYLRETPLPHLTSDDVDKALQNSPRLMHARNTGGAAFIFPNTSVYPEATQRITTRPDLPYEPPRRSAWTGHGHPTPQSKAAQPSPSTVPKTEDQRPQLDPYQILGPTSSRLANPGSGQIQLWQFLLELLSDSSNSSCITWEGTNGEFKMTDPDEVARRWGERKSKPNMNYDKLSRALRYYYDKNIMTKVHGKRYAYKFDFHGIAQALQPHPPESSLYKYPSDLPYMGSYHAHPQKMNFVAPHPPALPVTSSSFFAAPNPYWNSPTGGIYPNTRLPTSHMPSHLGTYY
# Method in brief: as §1
# ELF1 = ELF1 (Homo sapiens, UniProt P32519 1-619)
# Method in brief: as §1
# EHF = biological target: T3, EHF (Homo sapiens, UniProt Q9NZC4 1-300)
# T3 sequence: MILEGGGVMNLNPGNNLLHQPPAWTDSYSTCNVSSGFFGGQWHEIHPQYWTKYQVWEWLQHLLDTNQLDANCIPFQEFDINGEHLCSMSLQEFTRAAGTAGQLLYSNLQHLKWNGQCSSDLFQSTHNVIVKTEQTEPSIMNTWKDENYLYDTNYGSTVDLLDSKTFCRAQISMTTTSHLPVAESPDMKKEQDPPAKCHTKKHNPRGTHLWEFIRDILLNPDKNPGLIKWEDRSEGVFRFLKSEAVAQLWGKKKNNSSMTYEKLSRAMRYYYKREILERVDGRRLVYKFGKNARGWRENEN
# Method in brief: as §1
# SPIB = SPIB (Homo sapiens, UniProt Q01892 1-262)
# Method in brief: as §1
# FEV = biological target: T4, FEV (Homo sapiens, UniProt Q99581 1-238)
# T4 sequence: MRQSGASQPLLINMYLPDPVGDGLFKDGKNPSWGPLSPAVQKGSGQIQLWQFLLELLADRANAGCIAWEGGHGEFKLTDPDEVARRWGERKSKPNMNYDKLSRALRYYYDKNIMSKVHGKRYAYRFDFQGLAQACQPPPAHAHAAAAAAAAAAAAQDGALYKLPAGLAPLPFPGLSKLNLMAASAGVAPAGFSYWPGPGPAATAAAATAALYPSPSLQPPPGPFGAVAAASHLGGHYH
# Method in brief: as §1
# ETV5 = ETV5 (Homo sapiens, UniProt P41161 1-510)
# Method in brief: as §1
# ELK4 = biological target: T5, ELK4 (Homo sapiens, UniProt P28324-2 1-405)
# T5 sequence: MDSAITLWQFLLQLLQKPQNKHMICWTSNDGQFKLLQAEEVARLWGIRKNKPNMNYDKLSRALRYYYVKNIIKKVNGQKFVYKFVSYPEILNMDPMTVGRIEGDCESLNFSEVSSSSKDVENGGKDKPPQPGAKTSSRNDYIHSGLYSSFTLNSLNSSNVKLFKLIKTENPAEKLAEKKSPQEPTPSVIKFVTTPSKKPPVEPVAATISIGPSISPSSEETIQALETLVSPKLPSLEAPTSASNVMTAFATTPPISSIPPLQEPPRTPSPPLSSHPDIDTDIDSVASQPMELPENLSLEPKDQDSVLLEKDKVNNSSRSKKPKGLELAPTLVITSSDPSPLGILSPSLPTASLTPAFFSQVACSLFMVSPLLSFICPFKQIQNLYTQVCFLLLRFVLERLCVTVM
# Method in brief: as §1
# ETV2 = biological target: T6, ETV2 (Homo sapiens, UniProt O00321 1-342)
# T6 sequence: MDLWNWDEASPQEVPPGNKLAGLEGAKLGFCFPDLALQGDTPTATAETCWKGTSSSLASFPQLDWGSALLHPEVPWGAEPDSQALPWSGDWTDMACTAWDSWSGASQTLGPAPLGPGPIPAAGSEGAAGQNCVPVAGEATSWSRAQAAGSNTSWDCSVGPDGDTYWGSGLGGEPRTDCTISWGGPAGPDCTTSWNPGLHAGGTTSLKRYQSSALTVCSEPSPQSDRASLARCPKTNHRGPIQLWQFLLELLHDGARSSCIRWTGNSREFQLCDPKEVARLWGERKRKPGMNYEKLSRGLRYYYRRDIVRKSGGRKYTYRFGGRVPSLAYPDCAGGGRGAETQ
# Method in brief: as §1
# ETV1 = ETV1 (Homo sapiens, UniProt P50549 1-477)
# Method in brief: as §1
# ERF = biological target: T7, ERF (Homo sapiens, UniProt P50548 1-548)
# T7 sequence: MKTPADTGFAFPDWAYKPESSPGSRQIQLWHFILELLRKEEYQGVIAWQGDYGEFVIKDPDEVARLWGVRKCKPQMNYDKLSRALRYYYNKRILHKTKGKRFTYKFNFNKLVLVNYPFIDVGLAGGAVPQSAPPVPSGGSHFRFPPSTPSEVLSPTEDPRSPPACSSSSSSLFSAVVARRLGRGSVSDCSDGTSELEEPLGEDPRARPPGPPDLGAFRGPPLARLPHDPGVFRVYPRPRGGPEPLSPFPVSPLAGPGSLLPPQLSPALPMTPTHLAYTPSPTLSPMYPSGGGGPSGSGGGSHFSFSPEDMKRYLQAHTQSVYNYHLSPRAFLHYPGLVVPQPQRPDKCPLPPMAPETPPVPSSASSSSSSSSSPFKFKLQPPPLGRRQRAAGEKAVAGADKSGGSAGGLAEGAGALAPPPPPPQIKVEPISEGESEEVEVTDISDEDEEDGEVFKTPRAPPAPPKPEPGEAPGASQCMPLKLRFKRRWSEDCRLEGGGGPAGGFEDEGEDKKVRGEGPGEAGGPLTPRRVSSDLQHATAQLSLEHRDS
# Method in brief: as §1
# ETV3L = biological target: T8, ETV3L (Homo sapiens, UniProt Q6ZN32 1-361)
# T8 sequence: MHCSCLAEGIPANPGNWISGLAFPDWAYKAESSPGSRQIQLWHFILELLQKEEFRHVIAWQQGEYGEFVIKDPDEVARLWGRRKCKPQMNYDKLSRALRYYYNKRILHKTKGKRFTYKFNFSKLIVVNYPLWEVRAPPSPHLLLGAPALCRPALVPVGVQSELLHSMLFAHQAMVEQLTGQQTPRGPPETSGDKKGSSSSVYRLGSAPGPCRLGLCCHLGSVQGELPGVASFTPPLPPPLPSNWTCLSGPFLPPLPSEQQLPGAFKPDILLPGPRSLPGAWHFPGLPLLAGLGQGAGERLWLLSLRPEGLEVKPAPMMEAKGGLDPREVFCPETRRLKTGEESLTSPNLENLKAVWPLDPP
# Method in brief: as §1
# ETS2 = biological target: T9, ETS2 (Homo sapiens, UniProt P15036 1-469)
# T9 sequence: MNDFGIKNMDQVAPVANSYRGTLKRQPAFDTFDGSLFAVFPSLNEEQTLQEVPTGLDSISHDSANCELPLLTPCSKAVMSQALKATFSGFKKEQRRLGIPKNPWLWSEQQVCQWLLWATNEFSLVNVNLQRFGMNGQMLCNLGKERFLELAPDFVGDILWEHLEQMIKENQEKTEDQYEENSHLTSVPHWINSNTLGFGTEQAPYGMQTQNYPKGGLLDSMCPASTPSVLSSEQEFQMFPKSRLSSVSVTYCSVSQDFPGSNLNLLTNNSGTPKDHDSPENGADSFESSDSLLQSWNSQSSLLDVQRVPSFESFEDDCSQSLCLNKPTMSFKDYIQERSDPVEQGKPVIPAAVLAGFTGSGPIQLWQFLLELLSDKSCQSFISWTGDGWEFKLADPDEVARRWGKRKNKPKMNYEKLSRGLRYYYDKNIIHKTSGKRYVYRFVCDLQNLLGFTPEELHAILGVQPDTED
# Method in brief: as §1
# SPDEF = biological target: T10, SPDEF (Homo sapiens, UniProt O95238 1-335)
# T10 sequence: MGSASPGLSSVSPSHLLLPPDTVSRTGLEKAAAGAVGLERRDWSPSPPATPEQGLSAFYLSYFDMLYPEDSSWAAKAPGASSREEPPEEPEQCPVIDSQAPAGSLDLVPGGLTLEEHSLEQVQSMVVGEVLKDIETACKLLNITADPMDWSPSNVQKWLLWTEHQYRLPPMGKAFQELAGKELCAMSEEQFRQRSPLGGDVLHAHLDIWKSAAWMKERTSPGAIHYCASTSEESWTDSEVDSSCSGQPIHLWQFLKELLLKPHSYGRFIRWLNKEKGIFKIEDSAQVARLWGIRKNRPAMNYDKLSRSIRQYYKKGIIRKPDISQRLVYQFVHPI
# Method in brief: as §1
# ETV3 = biological target: T11, ETV3 (Homo sapiens, UniProt P41162-2 1-143)
# T11 sequence: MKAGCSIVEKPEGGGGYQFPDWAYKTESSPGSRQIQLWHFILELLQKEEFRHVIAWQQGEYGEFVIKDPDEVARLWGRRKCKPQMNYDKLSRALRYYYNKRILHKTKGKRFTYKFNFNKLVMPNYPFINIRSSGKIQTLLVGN
# Method in brief: as §1
# ETV6 = ETV6 (Homo sapiens, UniProt P41212 1-452)
# Method in brief: as §1
# SPIB, sequence (Q01892 whole entry): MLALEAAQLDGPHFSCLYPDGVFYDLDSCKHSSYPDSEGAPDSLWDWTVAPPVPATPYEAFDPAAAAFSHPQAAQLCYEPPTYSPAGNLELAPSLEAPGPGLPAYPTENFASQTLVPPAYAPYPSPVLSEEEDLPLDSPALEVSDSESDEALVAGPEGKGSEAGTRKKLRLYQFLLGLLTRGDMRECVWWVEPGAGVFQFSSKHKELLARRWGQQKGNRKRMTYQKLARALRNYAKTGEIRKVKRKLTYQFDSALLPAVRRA
# ETV1, sequence (P50549 whole entry): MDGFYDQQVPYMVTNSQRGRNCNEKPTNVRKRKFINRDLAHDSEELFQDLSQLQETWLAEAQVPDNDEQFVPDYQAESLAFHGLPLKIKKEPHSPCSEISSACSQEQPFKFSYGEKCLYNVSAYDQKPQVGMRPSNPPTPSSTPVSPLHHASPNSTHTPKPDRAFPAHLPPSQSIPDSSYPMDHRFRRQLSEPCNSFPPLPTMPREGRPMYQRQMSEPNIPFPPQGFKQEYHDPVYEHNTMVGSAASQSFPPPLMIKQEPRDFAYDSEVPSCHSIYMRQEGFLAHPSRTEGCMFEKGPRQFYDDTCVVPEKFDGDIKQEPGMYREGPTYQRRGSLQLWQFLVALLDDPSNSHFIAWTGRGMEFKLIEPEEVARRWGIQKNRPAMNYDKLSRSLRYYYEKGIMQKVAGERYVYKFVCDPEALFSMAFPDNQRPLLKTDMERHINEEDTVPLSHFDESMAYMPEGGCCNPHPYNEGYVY
# ELF1, sequence (P32519 whole entry): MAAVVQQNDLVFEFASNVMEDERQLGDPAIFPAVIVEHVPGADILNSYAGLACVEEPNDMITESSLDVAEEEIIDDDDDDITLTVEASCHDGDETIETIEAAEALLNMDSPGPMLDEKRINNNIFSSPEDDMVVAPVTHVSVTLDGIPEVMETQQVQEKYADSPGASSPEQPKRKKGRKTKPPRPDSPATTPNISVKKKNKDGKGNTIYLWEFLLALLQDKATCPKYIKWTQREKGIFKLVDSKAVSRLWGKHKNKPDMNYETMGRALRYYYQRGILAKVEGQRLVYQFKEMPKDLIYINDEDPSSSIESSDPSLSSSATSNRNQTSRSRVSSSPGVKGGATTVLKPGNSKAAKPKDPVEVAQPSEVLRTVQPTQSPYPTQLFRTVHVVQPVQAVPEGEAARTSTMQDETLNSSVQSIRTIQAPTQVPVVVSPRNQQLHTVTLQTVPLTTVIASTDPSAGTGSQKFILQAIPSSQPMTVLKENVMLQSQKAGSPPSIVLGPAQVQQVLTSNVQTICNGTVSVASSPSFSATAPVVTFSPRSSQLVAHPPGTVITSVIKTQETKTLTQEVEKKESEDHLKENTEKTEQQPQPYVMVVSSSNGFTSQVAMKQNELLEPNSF
# ETV6, sequence (P41212 whole entry): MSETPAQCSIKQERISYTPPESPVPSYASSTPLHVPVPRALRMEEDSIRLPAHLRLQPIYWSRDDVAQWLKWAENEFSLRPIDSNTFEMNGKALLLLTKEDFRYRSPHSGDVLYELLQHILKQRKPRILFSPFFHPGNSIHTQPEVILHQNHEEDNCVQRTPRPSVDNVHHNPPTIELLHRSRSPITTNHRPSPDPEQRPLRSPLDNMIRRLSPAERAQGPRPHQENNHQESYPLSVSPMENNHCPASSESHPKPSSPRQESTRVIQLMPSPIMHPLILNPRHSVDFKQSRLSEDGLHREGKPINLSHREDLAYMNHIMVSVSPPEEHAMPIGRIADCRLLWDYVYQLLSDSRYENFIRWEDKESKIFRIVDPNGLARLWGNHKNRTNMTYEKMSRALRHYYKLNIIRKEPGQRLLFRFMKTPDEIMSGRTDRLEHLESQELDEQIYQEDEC
# ETV5, sequence (P41161 whole entry): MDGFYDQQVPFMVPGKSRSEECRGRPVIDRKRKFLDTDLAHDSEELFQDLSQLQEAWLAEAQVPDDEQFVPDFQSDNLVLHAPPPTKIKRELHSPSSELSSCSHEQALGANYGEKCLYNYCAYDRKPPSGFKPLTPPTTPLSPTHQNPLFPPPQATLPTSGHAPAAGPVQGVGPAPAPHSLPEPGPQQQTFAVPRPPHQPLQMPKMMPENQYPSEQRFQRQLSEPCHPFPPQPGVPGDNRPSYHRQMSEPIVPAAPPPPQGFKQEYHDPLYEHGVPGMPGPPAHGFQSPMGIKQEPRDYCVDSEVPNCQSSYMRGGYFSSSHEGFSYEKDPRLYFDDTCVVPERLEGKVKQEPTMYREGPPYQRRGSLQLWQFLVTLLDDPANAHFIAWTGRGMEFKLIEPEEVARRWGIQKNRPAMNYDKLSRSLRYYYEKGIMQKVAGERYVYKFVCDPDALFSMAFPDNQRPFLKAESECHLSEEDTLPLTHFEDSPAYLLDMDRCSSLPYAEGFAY
sequence,measurement,setting,value
CGACTG,binding signal,ELK1,"1.13 fold enrichment (6-mer frequency, TF over GST control)"
same,binding signal,ERG,"1.05 fold enrichment (6-mer frequency, TF over GST control)"
same,binding signal,ELF1,"1.08 fold enrichment (6-mer frequency, TF over GST control)"
same,binding signal,EHF,"1.02 fold enrichment (6-mer frequency, TF over GST control)"
same,binding signal,SPIB,"1.05 fold enrichment (6-mer frequency, TF over GST control)"
same,binding signal,FEV,"1.1 fold enrichment (6-mer frequency, TF over GST control)"
same,binding signal,ETV5,"1.06 fold enrichment (6-mer frequency, TF over GST control)"
same,binding signal,ELK4,"1.22 fold enrichment (6-mer frequency, TF over GST control)"
same,binding signal,ETV2,"1.19 fold enrichment (6-mer frequency, TF over GST control)"
same,binding signal,ETV1,"1.13 fold enrichment (6-mer frequency, TF over GST control)"
same,binding signal,ERF,"1.17 fold enrichment (6-mer frequency, TF over GST control)"
same,binding signal,ETV3L,"1.07 fold enrichment (6-mer frequency, TF over GST control)"
same,binding signal,ETS2,"1.08 fold enrichment (6-mer frequency, TF over GST control)"
same,binding signal,SPDEF,"1.06 fold enrichment (6-mer frequency, TF over GST control)"
same,binding signal,ETV3,"1.05 fold enrichment (6-mer frequency, TF over GST control)"
same,binding signal,ETV6,"1.02 fold enrichment (6-mer frequency, TF over GST control)"
